Laboratory results reported in PubChem BioAssay (NCATS).
A number with no mark means an inactive call. Results filed as inconclusive are left out. A call without a number means that no potency is given here. Active and inactive are the calls of the source. Unless noted, calls follow the shape of the dose curve; as a rule, active = well fitted curve in the direction sought with a large enough effect; inconclusive = small, poorly fitted or top-dose-only effect, or another doubt; inactive = no such curve, though single readings can be large; an effect the other way counts as inactive or inconclusive.

Tests used:
NIH3T3 = assay: qHTS assay to identify novel small-molecules to repurpose for Merkel cell carcinoma treatment (AID 1296009); conditions: MCC and control cell lines, CellTiter-Glo viability, 72 h; at 44.8 µM (top of the series) unless noted; also: nearly all actives have a fitted effect of over 60% in size
Outline: (§1)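 Cell viability, measured as CellTiter-Glo luminescence, was normalized between DMSO and no-cell wells. The cells had been exposed to 8- or 11-point compound dilutions for 72 hr at 37 degree celsius.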

UISO = assay: as above; conditions: MCC and control cell lines, CellTiter-Glo viability, 72 h; series mostly up to 46 µM
Outline: as §1

WaGa = assay: as above; conditions: MCC and control cell lines, CellTiter-Glo viability, 72 h; series mostly up to 46 µM
Outline: as §1

C33A = assay: Primary qHTS to identify gynecologic anti-cancer compounds using libraries of approved drugs and bioactive compounds (AID 1345084); conditions: Gynecologic cancer cell panel viability, ATPlite luminescence, 48 h; series mostly up to 57.5 µM; also: nearly all actives have a fitted effect of over 55% in size; also: potency is read from the fitted curve at half-maximal effect
Outline: (§2)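 Luminescence from the ATPlite ATP-monitoring reagent indicates viable cell number; lower signal means cytotoxicity. Cells received compound 16 h after seeding and were exposed for 48 h across five concentrations.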

CAOV3 = assay: as above; conditions: Gynecologic cancer cell panel viability, ATPlite luminescence, 48 h; series mostly up to 57.5 µM
Outline: as §2

CASKI = assay: as above; conditions: Gynecologic cancer cell panel viability, ATPlite luminescence, 48 h; series mostly up to 57.5 µM
Outline: as §2

Es-2 = assay: as above; conditions: Gynecologic cancer cell panel viability, ATPlite luminescence, 48 h; series mostly up to 57.5 µM
Outline: as §2

HeLa = assay: as above; conditions: Gynecologic cancer cell panel viability, ATPlite luminescence, 48 h; series mostly up to 57.5 µM
Outline: as §2

Hek293T = assay: as above; conditions: Gynecologic cancer cell panel viability, ATPlite luminescence, 48 h, control line for the selectivity index; series mostly up to 57.5 µM
Outline: as §2

JEG-3 = assay: as above; conditions: Gynecologic cancer cell panel viability, ATPlite luminescence, 48 h; series mostly up to 57.5 µM
Outline: as §2

OV90 = assay: as above; conditions: Gynecologic cancer cell panel viability, ATPlite luminescence, 48 h; series mostly up to 57.5 µM
Outline: as §2

PA-1 = assay: as above; conditions: Gynecologic cancer cell panel viability, ATPlite luminescence, 48 h; series mostly up to 57.5 µM
Outline: as §2

SKOV3 = assay: as above; conditions: Gynecologic cancer cell panel viability, ATPlite luminescence, 48 h; series mostly up to 57.5 µM
Outline: as §2

Tov-21-G = assay: as above; conditions: Gynecologic cancer cell panel viability, ATPlite luminescence, 48 h; series mostly up to 57.5 µM
Outline: as §2

Tov112D = assay: as above; conditions: Gynecologic cancer cell panel viability, ATPlite luminescence, 48 h; series mostly up to 57.5 µM
Outline: as §2

[1] = Drug repurposing screens with cells derived from glioblastoma tumor samples (AID 1345199); conditions: GBM patient neurospheres viability, ATP luminescence, 48 h; also: nearly all actives have a fitted effect of over 40% in size
Outline: (§3)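 Primary testing used CD133+ neurospheres from four GBM patients, seven concentrations, 48 h exposure and ATP-based viability; confirmation added three slower-growing patient lines.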

astro = assay: as above; conditions: viability, ATP luminescence, 48 h; series mostly up to 45.9 µM
Outline: as §3

[2] = target: Nuclear receptor subfamily 1 group I member 2 (Rattus norvegicus) (UniProt Q9R1A7); assay: qHTS assay for small molecule activators of the rat pregnane X receptor (rPXR) signaling pathway (AID 651751; call rule not given here); conditions: rPXR reporter cells, luciferase (One-Glo), 24 h
[3] = at 45.9 µM (top of the series), tumour line B
[4] = at 45.9 µM (top of the series), tumour line D
[5] = at 46 µM (top of the series), tumour line A

Chain of Nuclear receptor subfamily 1 group I member 2 (Rattus norvegicus) (Q9R1A7 whole entry, looked up): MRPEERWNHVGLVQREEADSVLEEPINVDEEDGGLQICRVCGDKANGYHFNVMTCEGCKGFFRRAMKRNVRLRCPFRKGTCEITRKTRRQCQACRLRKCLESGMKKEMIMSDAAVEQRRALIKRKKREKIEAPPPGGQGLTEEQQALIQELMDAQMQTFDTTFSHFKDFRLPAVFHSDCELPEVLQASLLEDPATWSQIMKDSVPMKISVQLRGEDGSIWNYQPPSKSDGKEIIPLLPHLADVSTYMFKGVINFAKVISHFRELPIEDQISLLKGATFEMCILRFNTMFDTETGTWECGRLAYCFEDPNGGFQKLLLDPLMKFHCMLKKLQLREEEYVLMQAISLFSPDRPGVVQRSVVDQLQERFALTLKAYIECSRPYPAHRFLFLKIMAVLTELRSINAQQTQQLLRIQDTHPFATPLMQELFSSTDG

CC(C)(C)OC(=O)c1ncn2c1[C@@H]1CCCN1C(=O)c1c(Br)cccc1-2
outcome (NIH3T3): inactive
Potency (UISO): inactive
Potency (WaGa): inactive
Potency (C33A): inactive
Potency (CAOV3): inactive
Potency (CASKI): inactive
Potency (Es-2): inactive
Potency (HeLa): inactive
Potency (Hek293T): inactive
Potency (JEG-3): inactive
Potency (OV90): inactive
Potency (PA-1): inactive
Potency (SKOV3): inactive
Potency (Tov-21-G): inactive
Potency (Tov112D): inactive
activity, negative = cell killing [1, 3]: -9.06%
activity, negative = cell killing [1, 4]: -11.3%
Potency (astro): inactive

COP(=O)(OC)C(O)C(Cl)(Cl)Cl (stereo unspecified)
outcome (NIH3T3): inactive
Potency (UISO): inactive
Potency (WaGa): inactive
Potency (C33A): inactive
Potency (CAOV3): inactive
Potency (CASKI): inactive
Potency (Es-2): inactive
Potency (HeLa): inactive
Potency (Hek293T): inactive
Potency (JEG-3): inactive
Potency (OV90): inactive
Potency (PA-1): inactive
Potency (SKOV3): inactive
Potency (Tov-21-G): inactive
Potency (Tov112D): inactive
activity, negative = cell killing [1, 3]: -5.86%
activity, negative = cell killing [1, 4]: -9.43%
activity, negative = cell killing [1, 5]: -20.1%
Potency (astro): inactive
max response [2]: 3.3%

COc1cc(N)c(Cl)cc1C(=O)NC1CN2CCC1CC2 (stereo unspecified)
outcome (NIH3T3): inactive
Potency (UISO): inactive
Potency (WaGa): inactive
Potency (C33A): inactive
Potency (CAOV3): inactive
Potency (CASKI): inactive
Potency (Es-2): inactive
Potency (HeLa): inactive
Potency (Hek293T): inactive
Potency (JEG-3): inactive
Potency (OV90): inactive
Potency (PA-1): inactive
Potency (SKOV3): inactive
Potency (Tov-21-G): inactive
Potency (Tov112D): inactive
activity, negative = cell killing [1, 3]: -1.32%
activity, negative = cell killing [1, 4]: 1.82%
Potency (astro): inactive

C#C[C@]1(O)C=C[C@H]2[C@@H]3CCC4=CC(=O)CC[C@@H]4[C@H]3CC[C@@]21CC
Potency (UISO): inactive
Potency (WaGa): inactive
Potency (C33A): inactive
Potency (CAOV3): inactive
Potency (CASKI): inactive
Potency (Es-2): inactive
Potency (HeLa): 12.6 µM (active)
Potency (Hek293T): inactive
Potency (JEG-3): inactive
Potency (OV90): inactive
Potency (PA-1): inactive
Potency (SKOV3): inactive
Potency (Tov-21-G): inactive
Potency (Tov112D): inactive
activity, negative = cell killing [1, 3]: -6.47%
activity, negative = cell killing [1, 4]: -10.7%

CCN1CCCC1CNC(=O)C(O)(c1ccccc1)c1ccccc1 (stereo unspecified)
outcome (NIH3T3): inactive
Potency (UISO): inactive
Potency (WaGa): inactive
Potency (C33A): inactive
Potency (CAOV3): inactive
Potency (CASKI): inactive
Potency (Es-2): inactive
Potency (HeLa): inactive
Potency (Hek293T): inactive
Potency (JEG-3): inactive
Potency (OV90): inactive
Potency (PA-1): inactive
Potency (SKOV3): inactive
Potency (Tov-21-G): inactive
Potency (Tov112D): inactive

CC(CC(C(N)=O)(c1ccccc1)c1ccccc1)N(C)C (stereo unspecified)
outcome (NIH3T3): inactive
Potency (UISO): inactive
Potency (WaGa): inactive
Potency (C33A): inactive
Potency (CAOV3): inactive
Potency (CASKI): inactive
Potency (Es-2): inactive
Potency (HeLa): inactive
Potency (Hek293T): inactive
Potency (JEG-3): inactive
Potency (OV90): inactive
Potency (PA-1): inactive
Potency (SKOV3): inactive
Potency (Tov-21-G): inactive
Potency (Tov112D): inactive

COCC(=O)N(c1c(C)cccc1C)C(C)C(=O)OC (stereo unspecified)
outcome (NIH3T3): inactive
Potency (UISO): inactive
Potency (WaGa): inactive
Potency (C33A): inactive
Potency (CASKI): inactive
Potency (Es-2): inactive
Potency (HeLa): inactive
Potency (Hek293T): inactive
Potency (JEG-3): inactive
Potency (OV90): inactive
Potency (PA-1): inactive
Potency (SKOV3): inactive
Potency (Tov-21-G): inactive
Potency (Tov112D): inactive
activity, negative = cell killing [1, 3]: -6.18%
activity, negative = cell killing [1, 4]: -6.37%
Potency (astro): inactive
max response [2]: 3.13%

O=C(CCCCl)c1ccc(F)cc1
Potency (UISO): inactive
Potency (WaGa): inactive
Potency (C33A): inactive
Potency (CAOV3): inactive
Potency (CASKI): inactive
Potency (Es-2): inactive
Potency (HeLa): inactive
Potency (Hek293T): inactive
Potency (JEG-3): inactive
Potency (OV90): inactive
Potency (PA-1): inactive
Potency (SKOV3): inactive
Potency (Tov-21-G): inactive
Potency (Tov112D): inactive

COc1ccc(C(=O)N2CCCC2=O)cc1
Potency (UISO): inactive
Potency (WaGa): inactive
Potency (C33A): inactive
Potency (CAOV3): inactive
Potency (CASKI): inactive
Potency (Es-2): inactive
Potency (HeLa): inactive
Potency (Hek293T): inactive
Potency (JEG-3): inactive
Potency (OV90): inactive
Potency (PA-1): inactive
Potency (SKOV3): inactive
Potency (Tov-21-G): inactive
Potency (Tov112D): inactive
activity, negative = cell killing [1, 3]: -4.07%
activity, negative = cell killing [1, 4]: -13.6%

CCOP(=S)(OCC)O/N=C(\C#N)c1ccccc1
outcome (NIH3T3): inactive
Potency (UISO): inactive
Potency (WaGa): inactive
Potency (C33A): inactive
Potency (CAOV3): inactive
Potency (CASKI): inactive
Potency (Es-2): inactive
Potency (HeLa): inactive
Potency (Hek293T): inactive
Potency (JEG-3): inactive
Potency (OV90): inactive
Potency (PA-1): inactive
Potency (SKOV3): inactive
Potency (Tov-21-G): inactive
Potency (Tov112D): inactive
activity, negative = cell killing [1, 3]: 9.02%
activity, negative = cell killing [1, 4]: -6.28%
Potency (astro): inactive
max response [2]: -0.568%

OC(c1ccccc1)(c1ccccc1)C1CCNCC1
Potency (UISO): inactive
Potency (WaGa): inactive
Potency (C33A): inactive
Potency (CAOV3): inactive
Potency (CASKI): inactive
Potency (Es-2): inactive
Potency (HeLa): inactive
Potency (Hek293T): inactive
Potency (JEG-3): inactive
Potency (OV90): inactive
Potency (PA-1): inactive
Potency (SKOV3): inactive
Potency (Tov-21-G): inactive
Potency (Tov112D): inactive
activity, negative = cell killing ([1]; at 21.2 µM (top of the series), tumour line B): -16.1%
activity, negative = cell killing ([1]; at 21.2 µM (top of the series), tumour line D): -0.163%

CC(C)(O)C(Cl)(Cl)Cl
outcome (NIH3T3): inactive
Potency (UISO): inactive
Potency (WaGa): inactive
Potency (C33A): inactive
Potency (CASKI): inactive
Potency (Es-2): inactive
Potency (HeLa): inactive
Potency (Hek293T): inactive
Potency (JEG-3): inactive
Potency (OV90): inactive
Potency (PA-1): inactive
Potency (SKOV3): inactive
Potency (Tov-21-G): inactive
Potency (Tov112D): inactive
activity, negative = cell killing [1, 3]: 4%
activity, negative = cell killing [1, 4]: 6.2%
Potency (astro): inactive

COC(=O)C1=CCCN(C)C1
outcome (NIH3T3): inactive
Potency (UISO): inactive
Potency (WaGa): inactive
Potency (C33A): inactive
Potency (CAOV3): inactive
Potency (CASKI): inactive
Potency (Es-2): inactive
Potency (HeLa): inactive
Potency (Hek293T): inactive
Potency (JEG-3): inactive
Potency (OV90): inactive
Potency (PA-1): inactive
Potency (SKOV3): inactive
Potency (Tov-21-G): inactive
Potency (Tov112D): inactive
activity, negative = cell killing [1, 3]: -5.77%
activity, negative = cell killing [1, 4]: -12.9%
activity, negative = cell killing [1, 5]: -22.4%
Potency (astro): inactive

Nc1ccc(N)cc1
Potency (UISO): inactive
Potency (WaGa): inactive
Potency (C33A): inactive
Potency (CAOV3): inactive
Potency (CASKI): inactive
Potency (Es-2): inactive
Potency (HeLa): inactive
Potency (Hek293T): inactive
Potency (JEG-3): inactive
Potency (OV90): inactive
Potency (PA-1): inactive
Potency (SKOV3): inactive
Potency (Tov-21-G): inactive
Potency (Tov112D): inactive
activity, negative = cell killing [1, 3]: -10.5%
activity, negative = cell killing [1, 4]: -20.4%

Nc1ccccc1C(=O)OCC(O)CO (stereo unspecified)
Potency (UISO): inactive
Potency (WaGa): inactive
Potency (C33A): inactive
Potency (CAOV3): inactive
Potency (CASKI): inactive
Potency (Es-2): inactive
Potency (HeLa): inactive
Potency (Hek293T): inactive
Potency (JEG-3): inactive
Potency (OV90): inactive
Potency (PA-1): inactive
Potency (SKOV3): inactive
Potency (Tov-21-G): inactive
Potency (Tov112D): inactive
